Experimental data from ChEMBL document CHEMBL4513216, “Probing the Open Global Health Chemical Diversity Library for Multistage-Active Starting Points for Next-Generation Antimalarials” (ACS Infect Dis, 2020).
In all, about 69,000 compounds went through this assay and about 8,600 (12%) showed an effect of 50% or more. The entries come from a sample that favours strong results as a whole.

System: Plasmodium berghei
Assay: Screen against P. berghei liver stage (PbLuc), transformed with Luciferase, at 10uM
Format: functional, HepG2
Conditions: tested at 10 uM

Compound | INHIBITION [%]
O=C1C[C@H]2[C@@H](CCN2C(=O)c2cscn2)N1Cc1cccnc1 | 13.7
c1n[nH]cc1CCCN1CCC(OC2CCCCC2)CC1 | 11.8
COc1cc(CNC(C)Cn2cccn2)cc2c1OCO2 (stereo unspecified) | 12.6
Cc1cc(C)nc(C2CCN(C(=O)CCn3ncc4ccccc43)C2)n1 (stereo unspecified) | 9.93
CCC[C@@H]1CN(Cc2cc3c(cc2OC)OCO3)C[C@H]1C(=O)O | 35.1
Cn1cnc2c1C(COCC1CCOCC1)CN(C(=O)c1ccoc1)C2 (stereo unspecified) | 40.4
NC(=O)NC(=O)C(c1ccccc1)N1CCN(Cc2ccccc2)CC1 (stereo unspecified) | 24
Cc1n[nH]c(SCC(=O)N[C@@H](C)C(N)=O)n1 | 4.41
Cn1c(N2CCOCC2)nc2cc(C(=O)N3CCC(O)(CO)C3)ccc21 (stereo unspecified) | 44.7
O=C1CNc2ncnc(Nc3cccc(Cn4cccn4)c3)c2N1 | 46.1
CC(C)CCN1C[C@@H]2C[C@H](C(=O)Nc3cccnc3)[C@H](C1)O2 | 41.6
Cc1ccc(C)c(NC(=O)Nc2c[nH]c(=O)[nH]c2=O)c1 | 29.2
O=C(NCc1ccccn1)c1cc2n(n1)CCNC2 | -54.5
O=C(O)c1ccccc1-c1cnc(CNC(=O)C2CCOCC2)nc1 | -17.35
Nc1nccc(-c2c[nH]nc2C2CCCCC2)n1 | 41.2
O=C(O)Cn1nc(C2CC2)c2c(-c3ccco3)ccnc21 | 22

Compound | INHIBITION [%]
Cc1cc(C)n(CC2CCCN2C(=O)c2nccc3ccccc23)n1 (stereo unspecified) | -144
CC(C)Cc1noc(CN2CCOCC2C)n1 (stereo unspecified) | 51
CCN1CCCC1CN(Cc1cc[nH]n1)CC1CCN(CCOC)CC1 (stereo unspecified) | 45
CCN(CC)S(=O)(=O)c1ccc(C(=O)NC(C)(C#N)C2CC2)cc1 (stereo unspecified) | -5.1
N#CC1(C(=O)N2CCOC(c3ccc(F)cc3)C2)CCCC1 (stereo unspecified) | 54.2
c1cncc(CN2CCOC(c3ncn4c(C5CC5)cccc34)C2)c1 (stereo unspecified) | 14.2
C=c1ccoc1=C1NN=C(CNC2CCCN(c3cccnn3)C2)O1 (stereo unspecified) | 56.05
CC(C)CN1C[C@@H]2C[C@H](C(=O)NCc3cccnc3)[C@H](C1)O2 | 58.5
CNC(=O)COC1COC2(CCN(c3cnccn3)CC2)C1 (stereo unspecified) | 36.4
Cc1nn(C(C)C)c(C)c1CN1CCN(C2CCCCC2)C(=O)C1 | 5.1
Cn1cc(CCC(=O)NC(c2ccc(F)cc2)C(F)(F)F)cn1 (stereo unspecified) | -4.52
COCCC(=O)N1CCN(CC(C)C)c2nc(C)ccc2C1 | 7.24
Cc1cc(C)nc(CCNc2nccc(CCC(F)(F)F)n2)n1 | 38.2
CCOc1cc(CN(C)Cc2ccccc2)ccc1OC(F)F | 68.8
CC(C)NC(=O)N1Cc2nccn2CC(CN2CCCC2)C1 (stereo unspecified) | 73
